PubChem BioAssay (NCATS)
Records with an inconclusive call do not appear. Entries that show only a call come without a potency. Active and inactive are the calls of the source. Calls follow the shape of the dose curve; as a rule, active = well fitted curve in the direction sought with a large enough effect; inconclusive = small, poorly fitted or top-dose-only effect, or another doubt; inactive = no such curve, though single readings can be large; an effect the other way counts as inactive or inconclusive.

Legend:
[1] = Primary redox qHTS assay for identification of artifact compounds. (AID 1845223)
Outline: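 Amplex Red (25 uM) and HRP (250 mU/mL) in HBSS, with compounds for 15 min, then 250 uM DTT for 30 min, room temperature, dark. Fluorescence 525/598 nm read; normalized to DMSO and 10 uM DA3003; Hill fit.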

[2] = Quantitative High-Throughput drug screen in 47 multiple myeloma cell lines against the NCATS MIPE library collection: FR4_PLB cell viability assay (AID 1918924; also: nearly all actives have a fitted effect of over 35% in size; also: potency is read from the fitted curve at half-maximal effect)
Outline: (§1)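 Myeloma cell lines, 500 cells per well, exposed to MIPE 4.0 library compounds for 48 h at 37C, 5% CO2. Viability from ATP by CellTiter-Glo luminescence; normalised to DMSO (100%) and media-only (0%) wells.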

[3] = Quantitative High-Throughput drug screen in 47 multiple myeloma cell lines against the NCATS MIPE library collection: Delta47_JCRB cell viability assay (AID 1918925; also: nearly all actives have a fitted effect of over 45% in size; also: potency is read from the fitted curve at half-maximal effect)
Outline: as §1

[4] = Quantitative High-Throughput drug screen in 47 multiple myeloma cell lines against the NCATS MIPE library collection: EJM_DSMZ cell viability assay (AID 1918926; also: nearly all actives have a fitted effect of over 30% in size; also: potency is read from the fitted curve at half-maximal effect)
Outline: as §1

[5] = Quantitative High-Throughput drug screen in 47 multiple myeloma cell lines against the NCATS MIPE library collection: ARP1_JJKsccF8 cell viability assay (AID 1918928; also: nearly all actives have a fitted effect of over 40% in size; also: potency is read from the fitted curve at half-maximal effect)
Outline: (§2)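 Here, 48 h treatment with MIPE 4.0 agents at 37 °C preceded an ATP luminescence read. Plating density was 500 cells per well.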

[6] = Quantitative High-Throughput drug screen in 47 multiple myeloma cell lines against the NCATS MIPE library collection: ARD_JJKsccE7 cell viability assay (AID 1918929; also: potency is read from the fitted curve at half-maximal effect)
Outline: as §1

[7] = Quantitative High-Throughput drug screen in 47 multiple myeloma cell lines against the NCATS MIPE library collection: Karpas620_DSMZ cell viability assay (AID 1918959); also: nearly all actives have a fitted effect of over 30% in size; also: potency is read from the fitted curve at half-maximal effect
Outline: as §1

[8] = Quantitative High-Throughput drug screen in 47 multiple myeloma cell lines against the NCATS MIPE library collection: KMM1_JCRB cell viability assay (AID 1918960); also: nearly all actives have a fitted effect of over 30% in size; also: potency is read from the fitted curve at half-maximal effect
Outline: as §2

[9] = Quantitative High-Throughput drug screen in 47 multiple myeloma cell lines against the NCATS MIPE library collection: JIM3_ECACC cell viability assay (AID 1918963; also: nearly all actives have a fitted effect of over 35% in size; also: potency is read from the fitted curve at half-maximal effect)
Outline: as §1

[10] = Quantitative High-Throughput drug screen in 47 multiple myeloma cell lines against the NCATS MIPE library collection: H1112_PLB cell viability assay (AID 1918967; also: nearly all actives have a fitted effect of over 30% in size; also: potency is read from the fitted curve at half-maximal effect)
Outline: as §1

[11] = Quantitative High-Throughput drug screen in 47 multiple myeloma cell lines against the NCATS MIPE library collection: Karpas25_ECACC cell viability assay (AID 1918968; also: nearly all actives have a fitted effect of over 35% in size; also: potency is read from the fitted curve at half-maximal effect)
Outline: as §1

[12] = Quantitative High-Throughput drug screen in 47 multiple myeloma cell lines against the NCATS MIPE library collection: KMS12BM_JCRB cell viability assay (AID 1918971); also: nearly all actives have a fitted effect of over 35% in size; also: potency is read from the fitted curve at half-maximal effect
Outline: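 Inhibition of cell viability is measured here. Each line was plated at 500 cells per well, treated with MIPE 4.0 drugs, kept 48 hours at 37C, then assayed for ATP content by CellTiter-Glo luminescence.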

[13] = Quantitative High-Throughput drug screen in 47 multiple myeloma cell lines against the NCATS MIPE library collection: KMS12PE_JCRB cell viability assay (AID 1918972); also: nearly all actives have a fitted effect of over 30% in size; also: potency is read from the fitted curve at half-maximal effect
Outline: as §1

[14] = Quantitative High-Throughput drug screen in 47 multiple myeloma cell lines against the NCATS MIPE library collection: JIM1_ECACC cell viability assay (AID 1918964; also: potency is read from the fitted curve at half-maximal effect)
Outline: as §1

[15] = Quantitative High-Throughput drug screen in 47 multiple myeloma cell lines against the NCATS MIPE library collection: INA6_PLB cell viability assay (AID 1918965; also: nearly all actives have a fitted effect of over 55% in size; also: potency is read from the fitted curve at half-maximal effect)
Outline: as §1

[16] = Quantitative High-Throughput drug screen in 47 multiple myeloma cell lines against the NCATS MIPE library collection: KMS27_JCRB cell viability assay (AID 1918970); also: nearly all actives have a fitted effect of over 30% in size; also: potency is read from the fitted curve at half-maximal effect
Outline: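 Luminescent ATP read-out (CellTiter-Glo, 5 min at room temperature) after 48 h compound exposure of 500 KMS27_JCRB cells per well; DMSO wells define full viability and media-only wells zero.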

[17] = Quantitative High-Throughput drug screen in 47 multiple myeloma cell lines against the NCATS MIPE library collection: Karpas417_ECACC cell viability assay (AID 1918961); details: Karpas417 myeloma viability, CellTiter-Glo ATP luminescence, 48 h; viability (% of DMSO): at 45.8 µM (top of the series); also: potency is read from the fitted curve at half-maximal effect
Outline: as §1

[18] = Quantitative High-Throughput drug screen in 47 multiple myeloma cell lines against the NCATS MIPE library collection: JJN3_DSMZ cell viability assay (AID 1918966; also: nearly all actives have a fitted effect of over 50% in size; also: potency is read from the fitted curve at half-maximal effect)
Outline: as §1

[19] = Quantitative High-Throughput drug screen in 47 multiple myeloma cell lines against the NCATS MIPE library collection: AMO1_DSMZ cell viability assay (AID 1918927; also: nearly all actives have a fitted effect of over 30% in size; also: potency is read from the fitted curve at half-maximal effect)
Outline: as §1

[20] = Quantitative High-Throughput drug screen in 47 multiple myeloma cell lines against the NCATS MIPE library collection: KHM11_PLB cell viability assay (AID 1918962); also: nearly all actives have a fitted effect of over 35% in size; also: potency is read from the fitted curve at half-maximal effect
Outline: as §1

Cc1cc(C(C)(C)C)c(O)c(C)c1CC1=NCCN1
outcome [1]: inactive
Potency [2]: inactive
Potency [3]: inactive
Potency [4]: inactive
Potency [5]: inactive
Potency [6]: inactive
Potency [7]: inactive
Potency [8]: inactive
Potency [9]: inactive
Potency [10]: inactive
Potency [11]: inactive
Potency [12]: inactive
Potency [13]: inactive

NCCS(=O)(=O)O
Potency [2]: inactive
Potency [3]: inactive
Potency [4]: inactive
Potency [5]: inactive
Potency [6]: inactive
Potency [8]: inactive
Potency [12]: inactive
Potency [13]: inactive

Clc1ccc2c(c1)C(N1CCNCC1)=Nc1ccccc1O2
outcome [1]: inactive
Potency [2]: inactive
Potency [4]: inactive
Potency [7]: inactive
Potency [8]: inactive
Potency [9]: 26400 nM (active)
Potency [14]: inactive
Potency [11]: 14800 nM (active)
Potency [13]: inactive

O=C1Cc2cc(CCN3CCN(c4nsc5ccccc45)CC3)c(Cl)cc2N1
outcome [1]: inactive
Potency [3]: 23500 nM (active)
Potency [7]: 8330 nM (active)
Potency [9]: 23500 nM (active)
Potency [14]: inactive
Potency [15]: 18700 nM (active)
Potency [10]: 23500 nM (active)
Potency [11]: 18700 nM (active)
Potency [16]: 8330 nM (active)
Potency [12]: 20900 nM (active)

CC[C@@]1(O)C(=O)OCc2c1cc1n(c2=O)Cc2cc3c(CN(C)C)c(O)ccc3nc2-1
outcome [1]: inactive
Potency [2]: 2640 nM (active)
Potency [3]: 469 nM (active)
Potency [4]: 935 nM (active)
Potency [5]: 2960 nM (active)
Potency [6]: 2640 nM (active)
Potency [7]: 3720 nM (active)
Potency [8]: 1320 nM (active)
Potency [17]: 743 nM (active)
Potency [9]: 5260 nM (active)
Potency [14]: 743 nM (active)
Potency [15]: 29.6 nM (active)
Potency [18]: 5900 nM (active)
Potency [10]: 418 nM (active)
Potency [11]: 662 nM (active)
Potency [16]: 83.3 nM (active)
Potency [12]: 1870 nM (active)
Potency [13]: 2640 nM (active)

Cc1ccc(-c2cc(C(F)(F)F)nn2-c2ccc(S(N)(=O)=O)cc2)cc1
outcome [1]: inactive
Potency [2]: inactive
Potency [3]: 16600 nM (active)
Potency [4]: inactive
Potency [5]: inactive
Potency [6]: inactive
Potency [7]: inactive
Potency [8]: inactive
Potency [13]: 4180 nM (active)

Cn1c(=O)c2[nH]cnc2n(C)c1=O
Potency [2]: inactive
Potency [3]: inactive
Potency [4]: inactive
Potency [19]: inactive
Potency [5]: inactive
Potency [7]: inactive
Potency [8]: inactive
Potency [9]: inactive
Potency [15]: inactive
Potency [10]: inactive
Potency [11]: inactive
Potency [16]: inactive
Potency [12]: inactive
Potency [13]: inactive

CCC1(c2ccccc2)C(=O)NCNC1=O
Potency [2]: inactive
Potency [3]: 2960 nM (active)
Potency [4]: inactive
Potency [19]: 10500 nM (active)
Potency [5]: inactive
Potency [6]: 14800 nM (active)
Potency [7]: inactive
Potency [9]: 4690 nM (active)
Potency [15]: 3320 nM (active)
Potency [10]: 2960 nM (active)
Potency [11]: 1660 nM (active)

CCN1CCCC1CNC(=O)c1cc(S(=O)(=O)CC)c(N)cc1OC (stereo unspecified)
Potency [2]: inactive
Potency [3]: inactive
Potency [4]: inactive
Potency [5]: inactive
Potency [7]: inactive
Potency [8]: inactive
Potency [9]: inactive
Potency [14]: inactive
Potency [15]: inactive
Potency [18]: inactive
Potency [10]: inactive
Potency [11]: inactive
Potency [16]: inactive
Potency [13]: inactive

Nc1nc2c(ncn2COC(CO)CO)c(=O)[nH]1
Potency [2]: 26400 nM (active)
Potency [3]: 18700 nM (active)
Potency [4]: 14800 nM (active)
Potency [19]: 13200 nM (active)
Potency [6]: 4180 nM (active)
Potency [8]: 6620 nM (active)
Potency [17]: 11800 nM (active)
Potency [20]: 20900 nM (active)
Potency [9]: 2640 nM (active)
Potency [14]: 20900 nM (active)
Potency [15]: 1320 nM (active)
Potency [18]: 20900 nM (active)
Potency [10]: 26400 nM (active)
Potency [11]: 2640 nM (active)
Potency [16]: 10500 nM (active)
Potency [12]: 18700 nM (active)
Potency [13]: 14800 nM (active)

CN(CCOc1ccc(NS(C)(=O)=O)cc1)CCc1ccc(NS(C)(=O)=O)cc1
Potency [2]: inactive
Potency [3]: inactive
Potency [4]: inactive
Potency [5]: inactive
Potency [6]: inactive
Potency [7]: inactive
Potency [8]: inactive
Potency [17]: inactive
Potency [9]: inactive
Potency [14]: inactive
Potency [15]: inactive
Potency [18]: inactive
Potency [11]: inactive
Potency [13]: inactive

O=C(C1CCCCC1)N1CC(=O)N2CCc3ccccc3C2C1 (stereo unspecified)
Potency [2]: inactive
Potency [3]: inactive
Potency [4]: inactive
Potency [19]: inactive
Potency [5]: inactive
Potency [6]: inactive
Potency [7]: inactive
Potency [8]: inactive
Potency [20]: inactive
Potency [9]: inactive
Potency [10]: inactive
Potency [11]: inactive
Potency [16]: inactive
Potency [13]: inactive

CC#C[C@]1(O)CC[C@H]2[C@@H]3CCC4=CC(=O)CCC4=C3[C@@H](c3ccc(N(C)C)cc3)C[C@@]21C
Potency [2]: 1660 nM (active)
Potency [3]: 590 nM (active)
Potency [4]: 1320 nM (active)
Potency [19]: 743 nM (active)
Potency [5]: 1050 nM (active)
Potency [6]: 2640 nM (active)
Potency [7]: 662 nM (active)
Potency [8]: 1050 nM (active)
Potency [17]: 526 nM (active)
Potency [9]: 1180 nM (active)
Potency [14]: 526 nM (active)
Potency [15]: 662 nM (active)
Potency [18]: 1480 nM (active)
Potency [10]: 743 nM (active)
Potency [11]: 372 nM (active)
Potency [16]: 264 nM (active)
Potency [12]: 1180 nM (active)
Potency [13]: 469 nM (active)

COc1ccccc1N1CCN(CC(O)COc2cccc3ccccc23)CC1 (stereo unspecified)
Potency [2]: inactive
Potency [3]: inactive
Potency [4]: inactive
Potency [19]: inactive
Potency [5]: 9350 nM (active)
Potency [7]: inactive
Potency [8]: inactive
Potency [9]: 5260 nM (active)
Potency [18]: inactive
Potency [10]: 16600 nM (active)
Potency [11]: 11800 nM (active)
Potency [13]: inactive
